The whole screen tested about 39,000 compounds, of which about 3,300 (8.5%) were called active. The entries come from a sample that favours actives as a whole.
The compounds below were run on HepG2 (assay: cytotoxicity call (relative viability < 0.9)). Settings: 10 µM.

With COc1ccc(CN(C)C[C@@H]2OCCCC[C@@H](C)Oc3ccc(NC(=O)Nc4cccc5ccccc45)cc3C(=O)N([C@H](C)CO)C[C@@H]2C)cc1 as the compound, how does the cytotoxicity call read?
Its cytotoxicity call is “inactive”.

How did the cytotoxicity call turn out when C[C@@H]1CN([C@@H](C)CO)C(=O)Cc2cc(NC(=O)CCC(F)(F)F)ccc2O[C@@H]1CN(C)Cc1ccc(Oc2ccccc2)cc1 was run?
The cytotoxicity call was “active”.

With O=C1C[C@@](C(=O)NCc2ccccc2)(c2ccc([N+](=O)[O-])cc2)[C@@H](c2ccc(CO)cc2)N1CC12CC3CC(CC(C3)C1)C2 as the compound, how does the cytotoxicity call read?
Its cytotoxicity call is “inactive”.

For C[C@H]1CN([C@@H](C)CO)C(=O)c2cccc(NS(=O)(=O)c3ccc(Cl)cc3)c2O[C@H]1CN(C)Cc1ccc(C(=O)Nc2ccccc2N)cc1, which cytotoxicity call is on record?
Its cytotoxicity call is “inactive”.

COCC#Cc1ccc2c(c1)O[C@H](CN(C)C(=O)CN(C)C)[C@H](C)CN([C@H](C)CO)S2(=O)=O was tested. Which cytotoxicity call did it give?
The cytotoxicity call was “inactive”.

For C=CCOC(=O)[C@H]1[C@@H]2C(=O)O[C@@H](c3ccccc3)[C@@H](c3ccccc3)N2[C@@H](c2ccc(OCCOC(=O)[C@H]3C[C@H]4C(=O)N[C@@H](CC(C)C)C(=O)N4[C@H]3c3ccc(O)cc3)cc2)[C@]12C(=O)Nc1ccc(I)cc12, which cytotoxicity call is on record?
The cytotoxicity call was “inactive”.

For O=C(C1=C[C@H](c2ccc(Br)cc2)C[C@H](OCc2ccc(CO)cc2)O1)N1CCN(Cc2ccccc2)CC1, which cytotoxicity call is on record?
The cytotoxicity call was “inactive”.

COc1cccc(-c2ccc3c(c2)O[C@@H](CN(C)C(=O)C2CC2)[C@@H](C)CN([C@@H](C)CO)S3(=O)=O)c1 was tested. Which cytotoxicity call did it give?
The cytotoxicity call was “inactive”.

Cc1cc(C(=O)Nc2cccc3c2O[C@H](CN(C)S(=O)(=O)c2cccs2)[C@@H](C)CN([C@H](C)CO)C3=O)n(C)n1 was tested. Which cytotoxicity call did it give?
Its cytotoxicity call is “inactive”.

Which cytotoxicity call does the source give for C[C@@H]1CN([C@@H](C)CO)C(=O)c2cc(NC(=O)Nc3cccc4ccccc34)ccc2O[C@@H](C)CCCCO[C@@H]1CN(C)S(=O)(=O)c1ccc(F)cc1 here?
Its cytotoxicity call is “inactive”.

For O=C1c2ccccc2C(=O)C1c1ccc(Cl)cc1, which cytotoxicity call is on record?
Its cytotoxicity call is “inactive”.

Which cytotoxicity call does the source give for O=C(O)[C@H]1NC(=O)[C@@H]1Cc1ccccc1 here?
The cytotoxicity call was “inactive”.

For C[C@@H]1CN([C@@H](C)CO)C(=O)Cc2cc(NC(=O)Cn3cnnn3)ccc2O[C@H]1CN(C)C(=O)Nc1ccccc1, which cytotoxicity call is on record?
Its cytotoxicity call is “inactive”.

With Cc1cc(C(=O)Nc2cccc3c2O[C@@H](CN(C)C(=O)Nc2c(C)noc2C)[C@@H](C)CN([C@@H](C)CO)C3=O)n(C)n1 as the compound, how does the cytotoxicity call read?
Its cytotoxicity call is “inactive”.

How did the cytotoxicity call turn out when Cc1ccc(-c2cc(C(F)(F)F)nn2-c2ccc(S(N)(=O)=O)cc2)cc1 was run?
Its cytotoxicity call is “active”.

Which cytotoxicity call does the source give for CN(C)C(=O)c1cccc(-c2cccc(-c3nc(C(=O)N4CCCCC4)cc4c3[C@H](CCO)N([S@@](=O)C(C)(C)C)C4)c2)c1 here?
The cytotoxicity call was “inactive”.

Which cytotoxicity call does the source give for C[C@@H]1CN([C@@H](C)CO)C(=O)c2cccc(NC(=O)Nc3ccc4c(c3)OCO4)c2O[C@@H]1CN(C)C(=O)Nc1ccc(C(F)(F)F)cc1 here?
Its cytotoxicity call is “inactive”.

For C[C@@H]1CN([C@H](C)CO)C(=O)c2cc(NS(=O)(=O)c3ccc(F)cc3)ccc2O[C@H]1CN(C)S(=O)(=O)c1ccccc1, which cytotoxicity call is on record?
The cytotoxicity call was “inactive”.

Which cytotoxicity call does the source give for C[C@H]1CN([C@@H](C)CO)C(=O)Cc2cc(NC(=O)Cc3ccccc3)ccc2O[C@H]1CN(C)S(C)(=O)=O here?
Its cytotoxicity call is “inactive”.

For COc1ccc(NC(=O)N(C)C[C@@H]2Oc3ccc(NS(=O)(=O)c4c(C)noc4C)cc3C(=O)N([C@@H](C)CO)C[C@H]2C)cc1, which cytotoxicity call is on record?
Its cytotoxicity call is “inactive”.

With Cc1ccc(S(=O)(=O)N(C)C[C@@H]2Oc3cc(C#Cc4ccccc4)ccc3S(=O)(=O)N([C@@H](C)CO)C[C@H]2C)cc1 as the compound, how does the cytotoxicity call read?
The cytotoxicity call was “inactive”.

Which cytotoxicity call does the source give for C[C@H](CO)N1C[C@H](C)[C@@H](CN(C)Cc2ccc(C(F)(F)F)cc2)Oc2ccc(NC(=O)Nc3cccc4ccccc34)cc2CC1=O here?
Its cytotoxicity call is “inactive”.

C[C@H]1CN([C@@H](C)CO)C(=O)Cc2cc(NC(=O)Nc3ccc4c(c3)OCO4)ccc2O[C@H]1CN(C)Cc1ccc(C(=O)Nc2ccccc2N)cc1 was tested. Which cytotoxicity call did it give?
The cytotoxicity call was “active”.

For COCCNC(=O)C[C@H]1CC[C@@H](NS(=O)(=O)c2ccc(C)cc2)[C@H](CO)O1, which cytotoxicity call is on record?
Its cytotoxicity call is “inactive”.

How did the cytotoxicity call turn out when CCOC(=O)[C@H]1C/C=C/C[C@H](C(=O)OCC)C(=O)O[C@H]2[C@@H](OC)O[C@H](CO)[C@@H](OC(=O)c3ccc(Br)cc3)[C@@H]2OC1=O was run?
Its cytotoxicity call is “inactive”.

With C[C@H](CO)N1C[C@H](C)[C@H](CN(C)S(=O)(=O)c2ccc(Cl)cc2)Oc2ccc(NS(C)(=O)=O)cc2CC1=O as the compound, how does the cytotoxicity call read?
Its cytotoxicity call is “inactive”.

How did the cytotoxicity call turn out when CNC(=O)[C@H]1O[C@@H](n2cnc3c(NCc4cccc(I)c4)ncnc32)[C@H](O)[C@@H]1O was run?
Its cytotoxicity call is “inactive”.

How did the cytotoxicity call turn out when Cc1noc(C)c1NC(=O)N(C)C[C@H]1Oc2c(NC(=O)Nc3ccc(C(F)(F)F)cc3)cccc2C(=O)N([C@@H](C)CO)C[C@H]1C was run?
Its cytotoxicity call is “active”.

How did the cytotoxicity call turn out when CCCc1cc(C)[nH]c(=O)c1CNC(=O)c1cc(-c2ccc(N3CCN(C(C)C)CC3)nc2)cc2c1cnn2C(C)C was run?
The cytotoxicity call was “active”.

O=C(C[C@H]1CC=CC[C@H](Cc2ccc(F)cc2)C(=O)OC[C@@H](Cc2c[nH]c3ccccc23)NC1=O)NCCO was tested. Which cytotoxicity call did it give?
The cytotoxicity call was “inactive”.

COc1ccc(S(=O)(=O)N(C)C[C@@H]2Oc3c(NC(=O)Nc4cccc5ccccc45)cccc3C(=O)N([C@H](C)CO)C[C@@H]2C)cc1 was tested. Which cytotoxicity call did it give?
Its cytotoxicity call is “inactive”.

How did the cytotoxicity call turn out when C[C@@H]1CN([C@H](C)CO)C(=O)c2cccc(NC(=O)c3cnccn3)c2O[C@@H]1CN(C)S(=O)(=O)c1cccs1 was run?
The cytotoxicity call was “inactive”.

How did the cytotoxicity call turn out when Cc1ccc(S(=O)(=O)Nc2ccc3c(c2)C(=O)N([C@@H](C)CO)C[C@H](C)[C@H](CN(C)C(=O)Nc2cccc4ccccc24)OCCCC[C@@H](C)O3)cc1 was run?
The cytotoxicity call was “inactive”.

For C[C@@H]1CN([C@H](C)CO)C(=O)c2cccc(NS(=O)(=O)c3ccc(F)cc3)c2O[C@H]1CN(C)C(=O)Nc1ccc(C(F)(F)F)cc1, which cytotoxicity call is on record?
Its cytotoxicity call is “inactive”.

COCC(=O)N(C)C[C@H]1Oc2cc(-c3ccc(C#N)cc3)ccc2S(=O)(=O)N([C@@H](C)CO)C[C@H]1C was tested. Which cytotoxicity call did it give?
The cytotoxicity call was “inactive”.

With C[C@H]1CN([C@@H](C)CO)C(=O)c2cccc(NC(=O)c3nc4ccccc4s3)c2O[C@H]1CN(C)C(=O)Nc1ccc(F)cc1 as the compound, how does the cytotoxicity call read?
The cytotoxicity call was “inactive”.

For C[C@@H]1CCCCO[C@H](CN(C)S(=O)(=O)c2ccccc2)[C@H](C)CN([C@@H](C)CO)C(=O)c2cc(NC(=O)C3CCCCC3)ccc2O1, which cytotoxicity call is on record?
Its cytotoxicity call is “inactive”.

For COc1ccc2c3c(n(c2c1)C)[C@H](CO)N(C[C@]13CN(C1)C(=O)C1CC1)C(=O)CN1CCOCC1, which cytotoxicity call is on record?
Its cytotoxicity call is “inactive”.

How did the cytotoxicity call turn out when COc1ccc(NC(=O)Nc2cccc3c2O[C@@H](CN(C)Cc2ccc(Oc4ccccc4)cc2)[C@H](C)CN([C@@H](C)CO)C3=O)cc1 was run?
The cytotoxicity call was “active”.

Which cytotoxicity call does the source give for NS(=O)(=O)c1ccc(F)c([N+](=O)[O-])c1 here?
Its cytotoxicity call is “inactive”.

With Nc1ncccc1O as the compound, how does the cytotoxicity call read?
The cytotoxicity call was “inactive”.

For CC(C)(C)NCCCCOc1ccc(Cl)cc1C(C)(C)C, which cytotoxicity call is on record?
The cytotoxicity call was “active”.

With CN(C)CC(=O)N[C@@H]1CC[C@H](CCNC(=O)C2CC2)O[C@H]1CO as the compound, how does the cytotoxicity call read?
The cytotoxicity call was “inactive”.

With C[C@@H]1CCCCO[C@H](CN(C)C(=O)c2ccccc2)[C@@H](C)CN([C@@H](C)CO)C(=O)c2cc(NC(=O)CCC(F)(F)F)ccc2O1 as the compound, how does the cytotoxicity call read?
Its cytotoxicity call is “inactive”.

For C[C@H]1CN([C@@H](C)CO)C(=O)c2cccc(NS(=O)(=O)c3cccs3)c2O[C@H]1CN(C)Cc1ccc(Oc2ccccc2)cc1, which cytotoxicity call is on record?
The cytotoxicity call was “inactive”.

For CC1(C)C=Cc2c(nc3ccccc3c2NCc2ccccc2)C1, which cytotoxicity call is on record?
Its cytotoxicity call is “active”.

From the antibiotic and cytotoxicity screens of Wong et al. (2023)
